In PubChem BioAssay (NCI) one finds growth data, which are given here for eleven compounds.

About 83,000 compounds went through this panel and 20% of them were active in at least one assay; those are over-represented in the sample as a whole.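 48-hour exposure, single concentration, 96-well plates; percent growth endpoint where 0 means no net growth. Active: below 10.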 Unmarked numbers belong to inactive results. Activity calls are given as the source filed them.

Experiment in all cases: NCI-60 one-dose screen, 48 h (100 = growth as untreated, 0 = no growth, -100 = all killed)
What all share (conditions): 10 µM unless noted

Test [1] deals with HT29 colon.
The test system of test [2] is SNB-75 CNS.
The test system of test [3] is SNB-19 CNS.
Test [4] concerns U251 CNS.
Test [5] has as its system PC-3 prostate.
Test [6] relates to SK-MEL-5 melanoma.
The test system of test [7] is UACC-62 melanoma.
The subject of test [8] is LOX IMVI melanoma.
Test [9] concerns SK-MEL-28 melanoma.
Test [10] relates to SK-MEL-2 melanoma.

Regarding `Cn1cc(-c2cc(N)n3nc(-c4cn(C)c5ccc(Br)cc45)cc3n2)c2cc(Br)ccc21`, the growth in [1] was 4.96% (active); in [2], 82.2%; in [3], 104%; in test [4], -37.9% (active); in [5] it was 71.9%; in test [6] it was 108%. In addition, the growth in test [7] is 92.1%; in test [8], 6.31% (active); in test [9], 97.2%; in test [10], 120%.

Take `O=C1NC(=C(Cl)Cl)/C(=N/S(=O)(=O)N2CCCCC2CC2(C(F)(F)F)N=N2)N1` (configuration not stated): the growth in test [1] is -25.7% (active); in [2], 101%; in test [3], 40.8%; in test [4], -1.13% (active); in [5], 60.5%; in test [6] it was 95.3%. Besides, the growth is 38.4% in test [7], 7.84% (active) in test [9] and -4.45% (active) in [10].

Turning to `CC(C)(C)Nc1nc2c(OCCc3ccccc3)cccn2c1-c1ccc(Cl)cc1`, the growth in test [1] was 24.2%; in test [2] it was 51.7%; in [3], 19.7%; in [4] it was 11.9%; in [5], 3.08% (active); in test [6] it was -71.6% (active). Also, the growth was 11.1% in test [7], 2.87% (active) in test [8], 29.7% in test [9] and -33.9% (active) in [10].

As to `N#Cc1ccc(/C=N/NC(=O)c2[nH]c3ccc(Br)cc3c2-c2ccccc2)s1`, the growth is 5.64% (active) in [1]; 49.7% in [2]; 29.4% in test [3]; 16.5% in test [4]; 25% in test [5]; -40.9% (active) in test [6]. For the same compound, the growth was 23.4% in test [7], 58.4% in test [9] and 30.4% in [10].

On to `COc1ccc(C(=O)/C=C/c2ccc(OCc3ccc(C)cc3)c(OC)c2)cc1OC`, for which the growth was 68.8% in [1]; 72% in [2]; 69.8% in test [3]; 49.9% in test [4]; 55.9% in [5]; 64.5% in test [6]. For the same compound, the growth in test [7] was 54.5%; in [9] it was 82.3%; in test [10], 94.3%.

On to `CCC/C=C/C=C/C(=O)N[C@@H](Cc1cc(F)cc(F)c1)C(=O)N[C@@H]1C(=O)N2CCC[C@H]2C(=O)N2CCCC[C@H]2C(=O)N[C@@H](C)C(=O)N2C[C@H](C)C[C@H]2C(=O)O[C@H]1C`, for which the growth in test [1] was 9.05% (active); in test [2] it was 28.5%; in test [3] it was 25.8%; in test [4], 26.8%; in [5], 14.5%; in test [6] it was 10.5%. Further, the growth in test [7] was 13.6%; in test [8], -25.3% (active); in test [9], 29%; in test [10] it was -12.9% (active).

Take `O=C(CCCN1C(=O)/C(=C/c2ccccc2F)SC1=S)N1CCOCC1`: the growth in test [1] was 99.2%; in test [2], 79.3%; in test [3] it was 101%; in test [4] it was 86.1%; in [5], 105%; in test [6], 97.1%. The growth in test [7] was 81.5%; in test [8], -63.6% (active); in test [9], 89.7%; in test [10], 115%.

`O=C(CN1CCOCC1)NNc1ncnc2ccccc12`: in [8], the growth is 9.78% (active).

As for `O=C(Nc1nc2ccc(O)cc2s1)c1cccc(C(F)(F)F)c1`, the growth in test [1] was 102%; in [2] it was 118%; in test [3], 95.4%; in [4] it was 62.7%; in test [5] it was 58.2%; in [7], 45.6%. For the same compound, the growth in test [9] is 82.2%.

For `O=C1C2=C(C(=O)c3c(O)cccc31)C(c1ccco1)c1sc(=O)[nH]c1S2` (configuration not stated), the growth in [1] is 12.5%; in test [2], 32.4%; in [3] it was 13.6%; in [4], 11.5%; in test [5], 8.77% (active); in test [6], -93.4% (active). Moreover, the growth in [8] is -2.86% (active); in test [9] it was -28.8% (active); in test [10] it was -7.37% (active).

As to `COc1cc(OC)c(S(=O)(=O)NNC(=O)c2ccncc2)cc1C(=O)/C=C/c1ccc(C)cc1`, the growth in [1] is 95.1%; in test [2], 73%; in [3], 66.7%; in [4], 68.1%; in [5], 45.9%; in test [6] it was 94.2%. The results for the growth in test [9] and in [10] were 104% and 109%, respectively.
